Molecules are shown by their SMILES. “And” between values parts separate entries of the source, which are not always exact repeats. Equal entries are not always repeated. Records with an inconclusive call do not appear. The source made the active and inactive calls. Unless noted, calls come from the whole dose curve.

These results are taken from PubChem BioAssay (Tox21).

Assay [1] can be described thus: qHTS assay to identify small molecule antagonists of the sonic hedgehog signaling (Shh) pathway (AID 1259369). Note: nearly all actives have a fitted effect of over 45% in size. Note: potency is the fitted concentration of half-maximal effect. The method in brief: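 Screening used 3T3Gli1-Luc cells at 2,000 per well, compounds delivered in DMSO, and conditioned medium as agonist stimulus; plates incubated 24hr at 37 C and 5% CO2 before a 30min luciferase step.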
Background: qHTS replaces the single test concentration by a dilution series.

The target in assay [2] is Estrogen receptor beta (Homo sapiens) (UniProt Q92731). Put plainly: qHTS assay to identify small molecule agonists of the estrogen receptor beta (ER-beta) signaling pathway (AID 1259377; active = well fitted activation curve with a large enough effect in the signal ratio in the repeat runs, not every such curve was filed as active; the % refers to the signal ratio). The method in brief:
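ER-beta-UAS-bla HEK293T (GripTite) cells carrying a UAS-driven beta-lactamase reporter, in medium with 2% charcoal-stripped FBS, were exposed to compounds for 16 hr at 37C; LiveBLAzer B/G FRET substrate was then added and fluorescence read after 2 hours at room temperature.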

Assay [3] shares this target. Briefly: qHTS assay to identify small molecule antagonists of the estrogen receptor beta (ER-beta) signaling pathway (AID 1259378; active = well fitted inhibition curve with a large enough effect in the signal ratio in the repeat runs, not every such curve was filed as active; the % refers to the signal ratio; note: potency is the fitted concentration of half-maximal effect). The method in brief:
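Antagonist mode: compounds added to beta-lactamase reporter HEK293T ER-beta-UAS cells stimulated with E2 (1nM final), 16 hr at 37C. LiveBLAzer B/G FRET substrate, 2 hours room temperature, fluorescence read-out.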

Assay [4] can be described thus: qHTS assay to identify small molecule agonists of the androgen receptor (AR) signaling pathway in the presence of an antagonist - cell viability counter screen (AID 1259379; active = well fitted curve in the direction sought with a large enough effect in the repeat runs; an effect the other way counts as inactive or inconclusive; note: nearly all actives have a fitted effect of over 25% in size; note: potency is the fitted concentration of half-maximal effect). Summed up:
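In MDA-kb2 cells (human breast carcinoma, MMTV-luciferase), compounds at 15 concentrations plus 3.0uM nilutamide; 16 hr, 37C, 0% CO2; CellTiter-Fluor fluorescence read for viability.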

Assay [5] in a line: qHTS assay to identify small molecule agonists of the estrogen receptor beta (ER-beta) signaling pathway - cell viability counter screen (AID 1259380; active = well fitted curve in the direction sought with a large enough effect in the repeat runs; an effect the other way counts as inactive or inconclusive; note: nearly all actives have a fitted effect of over 30% in size; note: potency is the fitted concentration of half-maximal effect). The method in brief:
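Viability of ER-beta-UAS-bla HEK293T cells was determined by CellTiter-Glo luminescence following 16 hr treatment with test compounds at 37C.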

The target in assay [6] is Androgen receptor (Homo sapiens) (UniProt P10275). Briefly: qHTS assay to identify small molecule agonists of the androgen receptor (AR) signaling pathway in the presence of an antagonist (AID 1259381). Note: nearly all actives have a fitted effect of over 15% in size. The method in brief:
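Here, 15-concentration compound series were pin-transferred onto MDA-kb2 MMTV-luciferase cells already dosed with nilutamide (3.0uM final). After 16hr at 37C, ONE-Glo was added and luminescence read 30min later at room temperature.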

Assay [7] can be described thus: qHTS assay to identify small molecule antagonists of the estrogen receptor beta (ER-beta) signaling pathway - cell viability counter screen (AID 1259382; active = well fitted curve in the direction sought with a large enough effect in the repeat runs; an effect the other way counts as inactive or inconclusive; note: nearly all actives have a fitted effect of over 55% in size; note: potency is the fitted concentration of half-maximal effect). Summed up:
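Tox21 10K library tested in qHTS format on ER-beta-bla HEK293T cells stimulated with 1nM E2; 16 hr treatment at 37C. Same-well CellTiter-Glo luminescence served as the cell viability measure.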

Assay [8] deals with Estrogen receptor (Homo sapiens) (UniProt P03372). Briefly: qHTS assay to identify small molecule agonists of the estrogen receptor alpha (ER-alpha) signaling pathway in the presence of an antagonist (AID 1259383). Note: top concentration of the series differs between compounds; nearly all actives have a fitted effect of over 15% in size. The method in brief:
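In VM7Luc4E2 cells, 4,000 per well, compounds at 15 concentrations were co-incubated 22hr at 37C with 10.0nM final ICI-182,780. Luminescence from the stably transfected 4×ERE-luciferase reporter was recorded 30min after ONE-Glo addition.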

Assay [9] is described as follows: qHTS assay to identify small molecule agonists or antagonists of the thyroid stimulating hormone receptor (TSHR) signaling pathway - wild type cell line counter screen (AID 1259384). The method in brief: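 Counter screen in untransfected Hek293: compounds (15-point titration, triplicate) plus phosphodiesterase inhibitor Ro20-1724 added after 18 h plating; 30 min RT. Intracellular cAMP via competitive d2/cryptate immunoassay, 1 h incubation.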

Assay [10] deals with Thyrotropin receptor (Homo sapiens) (UniProt P16473). Put plainly: qHTS assay to identify small molecule antagonists of the thyroid stimulating hormone receptor (TSHR) signaling pathway (AID 1259385). Note: nearly all actives have a fitted effect of over 20% in size. Summed up: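 Antagonist mode: compound-treated TSHR-expressing HEK293 cells were stimulated with 1.5 ng/mL TSH (final) in presence of Ro20-1724 for 30 min at RT. HTRF cAMP detection after 1 h; each compound tested at 15 concentrations, triplicate.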
Sequence of Thyrotropin receptor (Homo sapiens) (P16473 whole entry, looked up): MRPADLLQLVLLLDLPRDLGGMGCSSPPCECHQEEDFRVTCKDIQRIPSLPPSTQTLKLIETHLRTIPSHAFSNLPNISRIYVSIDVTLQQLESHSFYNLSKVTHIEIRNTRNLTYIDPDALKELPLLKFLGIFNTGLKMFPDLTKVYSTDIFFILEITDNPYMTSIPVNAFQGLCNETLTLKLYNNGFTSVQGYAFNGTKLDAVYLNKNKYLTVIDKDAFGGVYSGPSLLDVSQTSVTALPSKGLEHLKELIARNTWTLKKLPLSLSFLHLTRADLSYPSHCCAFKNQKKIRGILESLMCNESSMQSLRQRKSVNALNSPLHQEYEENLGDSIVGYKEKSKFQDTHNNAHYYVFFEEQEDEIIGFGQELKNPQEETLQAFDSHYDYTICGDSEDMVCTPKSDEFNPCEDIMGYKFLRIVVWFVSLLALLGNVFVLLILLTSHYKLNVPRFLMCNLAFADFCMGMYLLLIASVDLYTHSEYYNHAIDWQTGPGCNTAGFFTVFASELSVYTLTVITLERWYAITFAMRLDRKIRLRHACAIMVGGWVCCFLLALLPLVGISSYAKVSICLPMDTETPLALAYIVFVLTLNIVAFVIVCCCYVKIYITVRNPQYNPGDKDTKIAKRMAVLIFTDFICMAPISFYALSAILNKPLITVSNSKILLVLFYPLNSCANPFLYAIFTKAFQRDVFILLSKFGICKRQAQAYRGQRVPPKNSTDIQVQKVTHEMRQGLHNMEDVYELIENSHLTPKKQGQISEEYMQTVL

Sequence of Estrogen receptor (Homo sapiens) (P03372 whole entry, looked up): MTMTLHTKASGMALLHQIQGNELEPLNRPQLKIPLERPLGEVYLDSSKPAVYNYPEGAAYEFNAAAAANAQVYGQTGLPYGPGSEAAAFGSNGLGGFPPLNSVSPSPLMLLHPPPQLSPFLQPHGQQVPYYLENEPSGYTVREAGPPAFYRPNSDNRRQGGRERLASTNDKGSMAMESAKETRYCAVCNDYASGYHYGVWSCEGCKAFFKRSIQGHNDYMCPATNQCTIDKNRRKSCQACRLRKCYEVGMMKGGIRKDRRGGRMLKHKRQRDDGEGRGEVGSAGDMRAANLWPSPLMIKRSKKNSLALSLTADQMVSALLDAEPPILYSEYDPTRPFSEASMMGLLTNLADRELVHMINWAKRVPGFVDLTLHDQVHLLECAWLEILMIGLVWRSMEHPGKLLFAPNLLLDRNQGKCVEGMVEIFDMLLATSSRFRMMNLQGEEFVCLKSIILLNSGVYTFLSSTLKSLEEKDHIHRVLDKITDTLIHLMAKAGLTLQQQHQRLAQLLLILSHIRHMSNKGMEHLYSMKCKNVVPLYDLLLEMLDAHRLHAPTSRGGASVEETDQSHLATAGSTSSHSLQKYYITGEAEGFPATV
Sequence of Androgen receptor (Homo sapiens) (P10275 whole entry, looked up): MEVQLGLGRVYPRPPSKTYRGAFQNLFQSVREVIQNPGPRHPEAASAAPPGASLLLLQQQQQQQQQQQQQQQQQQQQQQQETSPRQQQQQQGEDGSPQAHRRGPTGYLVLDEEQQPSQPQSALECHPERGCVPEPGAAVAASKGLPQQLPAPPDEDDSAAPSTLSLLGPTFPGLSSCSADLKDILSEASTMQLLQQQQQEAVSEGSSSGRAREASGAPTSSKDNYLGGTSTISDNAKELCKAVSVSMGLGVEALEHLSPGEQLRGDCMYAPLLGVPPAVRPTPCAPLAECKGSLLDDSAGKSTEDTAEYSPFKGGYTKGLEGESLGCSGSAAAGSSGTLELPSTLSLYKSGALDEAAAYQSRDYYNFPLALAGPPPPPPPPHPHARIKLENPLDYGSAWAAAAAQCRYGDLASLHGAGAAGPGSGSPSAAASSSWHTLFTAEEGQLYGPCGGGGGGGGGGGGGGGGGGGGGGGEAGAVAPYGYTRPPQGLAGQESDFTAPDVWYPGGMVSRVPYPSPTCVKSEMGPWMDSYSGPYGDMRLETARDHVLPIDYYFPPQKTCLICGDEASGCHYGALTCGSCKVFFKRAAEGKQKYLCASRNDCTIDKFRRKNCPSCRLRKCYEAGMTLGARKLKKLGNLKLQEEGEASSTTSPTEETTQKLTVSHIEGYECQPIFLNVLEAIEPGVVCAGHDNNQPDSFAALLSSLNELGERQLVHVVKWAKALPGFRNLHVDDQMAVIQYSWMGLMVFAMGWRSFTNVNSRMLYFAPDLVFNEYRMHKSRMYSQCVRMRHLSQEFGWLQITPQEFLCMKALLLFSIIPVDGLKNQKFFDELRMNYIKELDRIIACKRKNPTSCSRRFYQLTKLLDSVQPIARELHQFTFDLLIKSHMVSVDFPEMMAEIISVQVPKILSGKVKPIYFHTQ
Sequence of Estrogen receptor beta (Homo sapiens) (Q92731 whole entry, looked up): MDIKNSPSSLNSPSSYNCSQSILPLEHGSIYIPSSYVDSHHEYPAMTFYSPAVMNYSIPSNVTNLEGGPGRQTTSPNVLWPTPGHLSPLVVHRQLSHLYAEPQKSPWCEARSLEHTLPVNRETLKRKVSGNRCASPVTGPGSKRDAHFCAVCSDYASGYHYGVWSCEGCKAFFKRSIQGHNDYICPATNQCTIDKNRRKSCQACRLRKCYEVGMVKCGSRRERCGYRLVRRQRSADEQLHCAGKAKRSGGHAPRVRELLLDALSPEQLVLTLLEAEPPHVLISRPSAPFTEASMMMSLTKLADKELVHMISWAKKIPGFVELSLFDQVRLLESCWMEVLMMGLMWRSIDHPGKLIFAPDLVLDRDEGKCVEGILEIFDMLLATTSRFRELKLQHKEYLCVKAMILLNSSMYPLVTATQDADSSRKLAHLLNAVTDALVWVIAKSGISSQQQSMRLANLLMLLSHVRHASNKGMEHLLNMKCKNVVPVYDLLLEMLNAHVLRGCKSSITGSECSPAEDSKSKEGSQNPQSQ

Take `CN(C)Cc1ccccc1O`: the Potency result in assay [1], in [2], in assay [3], in [4], in [5] and in assay [7] was “inactive” in each case. For the same molecule, the Potency entry in assay [8] and in assay [10] was “inactive” in each case. For the same molecule, the result in assay [6] and in assay [9] was inactive.
As to `CC(C)OC(=O)C(O)(CC(=O)O)CC(=O)O`, the Potency result in assay [1], in assay [2], in assay [3], in [4], in [5] and in assay [7] was “inactive” in each case. Also, the Potency result in assay [8] and in assay [10] was “inactive” throughout. Also, the result in assay [6] and in [9] was inactive.
Regarding `CCCCOC(=O)CO`, the Potency entry in assay [1], in assay [2], in assay [3], in assay [4], in assay [5] and in assay [7] was “inactive” throughout.
Turning to `C=CCCC(=O)/C=C/C1C(C)=CCCC1(C)C` (centres undefined), the Potency result in assay [1], in assay [2], in assay [3], in [4], in assay [5] and in assay [7] was “inactive” each time.
On to `OC1CCC(C2CCCCC2)CC1` (centres undefined), for which the Potency result in assay [1], in assay [2], in [3], in [4], in [5] and in [7] was “inactive” throughout. Further, the Potency result in assay [8] and in assay [10] was “inactive” throughout. For the same molecule, in [9], the call was inactive.
With `CCCC1CCC(=O)CC1`, the Potency result in assay [1], in [2], in assay [3], in assay [4], in assay [5] and in assay [7] was “inactive” each time. In addition, in assay [8], the Potency result was “inactive”.
For `O=C(O)c1ccc2cc(C(=O)O)ccc2c1`, the Potency result in assay [1], in assay [2], in [3], in assay [4], in assay [5] and in assay [7] was “inactive” each time. Further, the Potency entry in assay [8] is “inactive”. For the same molecule, the molecule was classed as inactive in [9].
As for `CCCC(=O)OC(C)(C)Cc1ccccc1`, the Potency entry in [1], in [2], in assay [3], in assay [4], in [5] and in assay [7] was “inactive” in each case.
As to `CN(C)[C@@H](CCOc1cccc2ccccc12)c1ccccc1`, the Potency is 29.8 µM (active) in assay [1]; 29.8 µM (active) in assay [3]; 29.8 µM (active) in assay [4]; 23.7 µM (active) in assay [5]; 15 µM (active) in assay [7]. Further, the Potency result in assay [2] and in assay [10] was “inactive” in each case. The result in [6] and in assay [9] was inactive.
In the case of `Cc1ccc(C(C)C)cc2c(C)ccc1-2`, the Potency result in [1], in [2], in assay [3], in assay [4], in [5] and in assay [7] was “inactive” each time. Further, the Potency result in assay [8] and in [10] was “inactive” throughout. For the same molecule, in [9], the call was inactive.
`CCN1C(=O)c2ccccc2C1Nc1ccc(OCCN2CCCCC2)cc1` (centres undefined): the Potency in [1] was 13.3 µM (active). For the same molecule, the Potency entry in [2], in assay [3], in [4], in assay [5] and in assay [10] was “inactive” in each case. For the same molecule, the result in assay [6] and in assay [9] was inactive.
Turning to `[Cu+]`, the Potency entry in assay [1], in [2], in assay [3], in assay [4], in [5] and in assay [7] was “inactive” throughout. In addition, the Potency result in assay [8] is “inactive”. Also, the molecule was called inactive in [9].
Consider `CCCCCC/C=C\CCCCCCCC(=O)O`, for which the Potency result in assay [1], in assay [2], in [3], in assay [4], in assay [5] and in assay [7] was “inactive” throughout. In addition, the Potency result in assay [8] and in assay [10] was “inactive” each time. The outcome in assay [9] was inactive.
With `COC(=O)c1ccccc1OC`, the Potency result in [1], in assay [2], in [3], in assay [4], in assay [5] and in assay [7] was “inactive” each time. The Potency result in [8] and in [10] was “inactive” each time. In addition, the molecule was classed as inactive in assay [9].
On to `FC(F)(F)c1cccc(Cl)c1`, for which the Potency entry in assay [1], in [2], in [3], in assay [4], in assay [5] and in assay [7] was “inactive” each time. Moreover, the Potency result in assay [8] and in assay [10] was “inactive” throughout. Further, the result in assay [6] and in assay [9] was inactive.
On to `OC12N=C(c3ccccc3)SC1Cc1cc(Cl)ccc12` (centres undefined), for which the Potency result in assay [1], in assay [2] and in assay [4] was “inactive” in each case. The Potency in [3] was 61.1 µM (active).
Turning to `CCCCCCCCCCOC(=O)c1ccccc1C(=O)OCCCCCCCC`, the Potency entry in assay [1], in assay [2], in assay [3], in assay [4], in assay [5] and in [7] was “inactive” each time. In addition, the Potency entry in [10] was “inactive”. In addition, the outcome in assay [6] and in [9] was inactive.
Turning to `NC(=O)c1cccc([N+](=O)[O-])c1`, the Potency result in assay [1], in assay [2], in [3], in assay [4], in assay [5] and in assay [7] was “inactive” throughout. Further, the Potency entry in assay [10] is “inactive”. For the same molecule, the outcome in [6] and in assay [9] was inactive.
For the molecule `O=C(/C=C/c1ccccc1)OC/C=C/c1ccccc1`, the Potency result in [1], in [2], in [3], in assay [4], in [5] and in assay [7] was “inactive” in each case. For the same molecule, the Potency result in assay [8] and in [10] was “inactive” each time. Also, the outcome in [6] and in assay [9] was inactive.
For the molecule `CC(=O)OCC=C(C)C`, the Potency result in assay [1], in [2], in [3], in assay [4], in [5] and in [7] was “inactive” in each case. Moreover, the Potency result in assay [8] and in [10] was “inactive” each time. Also, the outcome in assay [6] and in [9] was inactive.
Take `CC(CO)Oc1ccccc1` (centres undefined): the Potency entry in assay [1], in [2], in assay [3], in assay [4], in assay [5] and in [7] was “inactive” throughout. Moreover, the Potency entry in assay [10] is “inactive”. Moreover, the result in [6] and in assay [9] was inactive.
Take `CN(C)CCN1CCN(c2cccc(Cl)c2)C1=O`: the Potency result in assay [1], in [2], in [3], in assay [4], in [5] and in assay [7] was “inactive” each time. For the same molecule, the Potency entry in assay [8] and in assay [10] was “inactive” each time. In addition, the outcome in [6] and in [9] was inactive.
Take `CN(C)c1ccc(C(=C2C=CC(=[N+](C)C)C=C2)c2ccc(N(C)C)cc2)cc1`: the Potency was 1.53 µM (active) and 864 nM (active) and 3.35 µM (active) in [1]; 27.2 µM (active) and 37.6 µM (active) in assay [3]; 4.31 µM (active) and 13.7 µM (active) and 3.35 µM (active) in assay [4]; 10.8 µM (active) and 27.3 µM (active) and 13.3 µM (active) in [5]; 21.6 µM (active) and 27.3 µM (active) and 13.3 µM (active) in [7]. The Potency entry in [2] and in [8] was “inactive” in each case. Further, the result in assay [6] was inactive.
For the molecule `Nc1ccc(NCCO)c([N+](=O)[O-])c1`, the Potency entry in [1], in assay [2], in assay [3], in assay [5] and in assay [7] was “inactive” in each case. The Potency in [4] was 48.6 µM (active).
